Test results from PubChem BioAssay (NCATS).
Records with an inconclusive call do not appear. The source made the active and inactive calls. Calls come from the whole dose curve; as a rule, active = well fitted curve in the direction sought with a large enough effect; inconclusive = small, poorly fitted or top-dose-only effect, or another doubt; inactive = no such curve, though single readings can be large; an effect the other way counts as inactive or inconclusive.

Legend:
[1] = molecular target: Rap guanine nucleotide exchange factor 3 (Homo sapiens) (UniProt O95398); experiment: Confirmatory qHTS for agonist of cAMP-regulated guanine nucleotide exchange factor 3 (EPAC1) (AID 1645881);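 note: EPAC1 catalysed release of BODIPY-GDP from Rap1B seen as fluorescence loss; 100% = effect of cAMP agonist control; nearly all actives have a fitted effect of over 75% in size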
Chain of Rap guanine nucleotide exchange factor 3 (Homo sapiens) (O95398 whole entry, looked up): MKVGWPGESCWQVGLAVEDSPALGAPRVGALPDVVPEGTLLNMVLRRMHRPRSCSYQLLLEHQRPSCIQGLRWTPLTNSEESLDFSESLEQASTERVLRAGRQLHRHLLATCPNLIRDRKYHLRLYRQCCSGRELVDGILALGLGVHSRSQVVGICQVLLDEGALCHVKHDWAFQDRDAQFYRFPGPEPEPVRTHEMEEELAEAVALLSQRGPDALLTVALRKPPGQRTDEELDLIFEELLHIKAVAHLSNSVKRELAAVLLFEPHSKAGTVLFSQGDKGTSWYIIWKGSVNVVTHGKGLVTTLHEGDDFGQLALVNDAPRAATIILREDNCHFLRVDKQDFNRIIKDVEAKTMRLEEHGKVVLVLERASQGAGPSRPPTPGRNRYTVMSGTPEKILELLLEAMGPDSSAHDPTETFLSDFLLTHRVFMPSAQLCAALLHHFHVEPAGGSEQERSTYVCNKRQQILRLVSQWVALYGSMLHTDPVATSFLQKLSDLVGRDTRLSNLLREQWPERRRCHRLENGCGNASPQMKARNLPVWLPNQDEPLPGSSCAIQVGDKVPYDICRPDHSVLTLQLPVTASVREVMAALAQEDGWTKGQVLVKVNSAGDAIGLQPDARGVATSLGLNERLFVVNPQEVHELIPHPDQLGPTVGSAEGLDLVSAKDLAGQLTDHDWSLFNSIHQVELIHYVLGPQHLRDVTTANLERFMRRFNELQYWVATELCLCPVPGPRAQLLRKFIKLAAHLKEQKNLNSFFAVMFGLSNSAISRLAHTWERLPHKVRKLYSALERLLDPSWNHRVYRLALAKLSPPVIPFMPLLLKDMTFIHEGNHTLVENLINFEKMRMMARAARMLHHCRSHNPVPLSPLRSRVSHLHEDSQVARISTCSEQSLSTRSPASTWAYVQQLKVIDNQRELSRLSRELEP

[2] = molecular target: Rap guanine nucleotide exchange factor 4 (Homo sapiens) (UniProt Q8WZA2); experiment: Confirmatory qHTS for agonist of cAMP-regulated guanine nucleotide exchange factor 4 (EPAC2) (AID 1645884);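 note: nucleotide exchange releases bodipy-GDP from Rap1 and this lowers its fluorescence; % is set by controls: 0 for no effect and ±100 for the full control effect; nearly all actives have a fitted effect of over 65% in size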
Chain of Rap guanine nucleotide exchange factor 4 (Homo sapiens) (Q8WZA2 whole entry, looked up): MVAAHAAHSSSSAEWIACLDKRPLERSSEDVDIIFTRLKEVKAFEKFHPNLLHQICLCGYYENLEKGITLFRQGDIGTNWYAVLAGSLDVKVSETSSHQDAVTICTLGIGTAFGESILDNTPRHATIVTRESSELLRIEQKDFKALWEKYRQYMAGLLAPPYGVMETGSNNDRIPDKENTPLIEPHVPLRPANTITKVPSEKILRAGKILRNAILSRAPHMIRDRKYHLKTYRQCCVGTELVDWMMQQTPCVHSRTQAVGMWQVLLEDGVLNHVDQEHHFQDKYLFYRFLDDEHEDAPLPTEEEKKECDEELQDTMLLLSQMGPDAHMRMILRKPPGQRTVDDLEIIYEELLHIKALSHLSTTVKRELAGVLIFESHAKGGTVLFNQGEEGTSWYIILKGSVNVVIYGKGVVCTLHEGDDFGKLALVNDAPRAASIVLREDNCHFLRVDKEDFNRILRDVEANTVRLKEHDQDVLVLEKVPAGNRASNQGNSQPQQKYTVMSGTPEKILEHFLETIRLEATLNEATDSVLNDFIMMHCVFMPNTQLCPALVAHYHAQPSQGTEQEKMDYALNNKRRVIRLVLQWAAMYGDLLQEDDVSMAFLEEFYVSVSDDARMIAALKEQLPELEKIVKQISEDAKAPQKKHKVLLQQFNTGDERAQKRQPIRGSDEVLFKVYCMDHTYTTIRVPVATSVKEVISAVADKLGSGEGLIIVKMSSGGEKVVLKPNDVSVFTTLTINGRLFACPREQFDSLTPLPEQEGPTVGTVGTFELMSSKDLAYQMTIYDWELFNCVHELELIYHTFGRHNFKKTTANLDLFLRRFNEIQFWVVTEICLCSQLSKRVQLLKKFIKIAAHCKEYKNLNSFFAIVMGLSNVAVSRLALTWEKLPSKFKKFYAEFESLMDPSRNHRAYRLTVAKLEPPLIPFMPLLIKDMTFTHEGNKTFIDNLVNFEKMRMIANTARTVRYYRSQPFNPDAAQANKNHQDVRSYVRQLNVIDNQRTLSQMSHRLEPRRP

[3] = molecular target: Rap guanine nucleotide exchange factor 4 (Homo sapiens) (UniProt Q8WZA2); experiment: Confirmatory qHTS for antagonist of cAMP-regulated guanine nucleotide exchange factor 4 (EPAC2) (AID 1645885); note: nearly all actives have a fitted effect of over 25% in size; for activity change, negative = inhibition: % is set by controls: 0 for no effect and ±100 for the full control effect
[4] = molecular target: Rap guanine nucleotide exchange factor 3 (Homo sapiens) (UniProt O95398); experiment: Counterscreen qHTS for antagonist of cAMP-regulated guanine nucleotide exchange factor 3 (EPAC1) (AID 1645888);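 note: fluorescence loss as bound BODIPY-GDP is released from Rap1B; % of control where 0% means no effect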
Method in brief: (§1)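 Rap1B-BODIPY-GDP 250 nM + GDP 50 uM; cpds 7-pt, final 9.74 nM–152 uM (activator mode) or from 7.32 nM upwards (inhibitor mode); RT; FI 480/540 nm at 5 and 30 min, then ± cAMP, reread.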

[5] = molecular target: Rap guanine nucleotide exchange factor 3 (Homo sapiens) (UniProt O95398); experiment: Counterscreen qHTS for agonist of cAMP-regulated guanine nucleotide exchange factor 3 (EPAC1) (AID 1645889); note: % of control where 0% means no effect; nearly all actives have a fitted effect of over 40% in size
Method in brief: as §1

O=C(Nc1ccc(Br)cc1C(=O)O)c1ccc2c(c1)C(=O)N(Cc1ccccc1)C2=O
inactive: Potency [1] | Potency [2] | Potency [3] | Potency [4] | Potency [5]

Cc1cc(C)c(C)c(S(=O)(=O)N2CCCCC2C(=O)O)c1C (stereo not given)
inactive: Potency [1] | activation [2] 4.7% [at 17.1 µM, percent relative to cAMP agonist control] | Potency [3] | activity change, negative = inhibition [4] 8.45% [at 30.8 µM] | activation [5] -1.83% [at 30.8 µM]

CC(NC(=O)COc1ccccc1-c1ccccc1)c1ccccc1 (stereo not given)
inactive: Potency [1] | Potency [2] | Potency [3] | Potency [4] | Potency [5]

CC(=O)N1CCN(Cc2cc(=O)oc3ccc4ccccc4c23)CC1
inactive: Potency [1] | activation [2] 4.37% [at 17.1 µM, percent relative to cAMP agonist control] | Potency [3] | activity change, negative = inhibition [4] 9.94% [at 30.8 µM] | activation [5] 27.9% [at 30.8 µM]

CC(=Cc1ccccc1)C=C1SC(=S)N(CCCC(=O)Nc2ccc(C(=O)O)cc2)C1=O
inactive: Potency [1] | Potency [2] | Potency [3] | Potency [4] | Potency [5]

O=Nc1c(O)c2ccccc2c2ccccc12
inactive: Potency [1] | activation [2] 0.886% [at 17.1 µM, percent relative to cAMP agonist control] | Potency [3] | activity change, negative = inhibition [4] -4.76% [at 30.8 µM] | activation [5] 24.1% [at 30.8 µM]

CC1CCCCN1S(=O)(=O)c1ccc(C(=O)Nc2nnc(-c3ccccc3Cl)o2)cc1 (stereo not given)
inactive: Potency [1] | activation [2] 0% [at 17.1 µM, percent relative to cAMP agonist control] | Potency [3] | activity change, negative = inhibition [4] -13.1% [at 30.8 µM] | activation [5] 16.2% [at 30.8 µM]

Cc1ccc(CNC(=O)c2c[nH]n3c(=O)c(Cc4ccc(Cl)cc4)c(C)nc23)cc1
inactive: Potency [1] | Potency [2] | Potency [3] | Potency [4] | Potency [5]

CCCCCNC(=O)C(C#N)c1nc2ccccc2nc1N1CCCC1 (stereo not given)
inactive: Potency [1] | activation [2] -33.7% [at 17.1 µM, percent relative to cAMP agonist control] | Potency [3] | activity change, negative = inhibition [4] -27.7% [at 30.8 µM] | activation [5] -1.55% [at 30.8 µM]

CCOC(=O)C(NS(=O)(=O)c1ccc(C)cc1)(C(F)(F)F)P(=O)(OCC(C)C)OCC(C)C (stereo not given)
inactive: Potency [1] | Potency [2] | Potency [3] | Potency [4] | Potency [5]

O=C(NN1C(=O)/C(=C/C=C/c2ccco2)SC1=S)c1ccncc1
inactive: Potency [1] | Potency [2] | Potency [3] | Potency [4] | Potency [5]

CN(CC(=O)Nc1cccc(F)c1)C(=O)c1cccc(-n2cccc2)c1
inactive: Potency [1] | activation [2] 6.22% [at 17.1 µM, percent relative to cAMP agonist control] | Potency [3] | activity change, negative = inhibition [4] -8.31% [at 30.8 µM] | activation [5] 14.1% [at 30.8 µM]

O=C(NNc1c2ccccc2nc2ccccc12)c1ccccc1O
inactive: Potency [1] | Potency [2] | Potency [3] | Potency [4] | Potency [5]

CCOC(=O)c1ccccc1NC(=O)CSc1nc2c(sc(=S)n2CC)c(=O)[nH]1
inactive: Potency [1] | activation [2] 5.86% [at 17.1 µM, percent relative to cAMP agonist control] | Potency [3] | activity change, negative = inhibition [4] -2.38% [at 30.8 µM] | activation [5] 10.2% [at 30.8 µM]

CCCC(=O)Oc1c(S(=O)(=O)c2ccc(C)cc2)c(C)nn1C(C)(C)C
inactive: Potency [1] | activation [2] 12.6% [at 17.1 µM, percent relative to cAMP agonist control] | Potency [3] | activity change, negative = inhibition [4] -10.7% [at 30.8 µM] | activation [5] 5.13% [at 30.8 µM]

CC1C(=O)N(Cc2cn(Cc3ccco3)nn2)CCS(=O)(=O)N1Cc1ccc(-c2cccnc2)cc1 (stereo not given)
inactive: Potency [1] | activation [2] -1.85% [at 17.1 µM, percent relative to cAMP agonist control] | Potency [3] | activity change, negative = inhibition [4] 0.588% [at 30.8 µM] | activation [5] 21.5% [at 30.8 µM]

COc1cc(NC2c3ncccc3C(=O)N2Cc2ccco2)cc(OC)c1 (stereo not given)
inactive: Potency [1] | Potency [2] | Potency [3] | Potency [4] | Potency [5]

O=C(Cn1ncc(Cl)c(Cl)c1=O)NC(=O)NC1CCCCC1
inactive: Potency [1] | activation [2] 3.69% [at 17.1 µM, percent relative to cAMP agonist control] | Potency [3] | activity change, negative = inhibition [4] -1.53% [at 30.8 µM] | activation [5] 9.51% [at 30.8 µM]

Cc1ccc(F)c(S(=O)(=O)NC(=O)C2(C)CCN2C(=O)C2(c3ccc(Cl)cc3)CCC2)c1 (stereo not given)
inactive: Potency [1] | Potency [2] | Potency [3] | Potency [4] | Potency [5]

CC1(C)[C@@H](O)CC[C@]2(C)C3C(O)C=C4[C@H]5C[C@@](C)(CO)CC[C@]5(C)CC[C@]4(C)[C@]3(C)CC[C@@H]12 (stereo not given in full)
inactive: Potency [1] | activation [2] -6.54% [at 17.1 µM, percent relative to cAMP agonist control] | Potency [3] | activity change, negative = inhibition [4] -3.14% [at 30.8 µM] | activation [5] -1.49% [at 30.8 µM]
